This is an account of results in ChEMBL document CHEMBL2218924, “A broad activity screen in support of a chemogenomic map for kinase signalling research and drug discovery” (Biochem J, 2013).

For assay [1], the target named is Tyrosine-protein kinase SYK (Homo sapiens) (UniProt P43405). The conditions noted are these: at 10 µM.
Assay [2] addresses T1, Mitogen-activated protein kinase kinase kinase 7 (Homo sapiens) (UniProt O43318).
T1 sequence (whole entry): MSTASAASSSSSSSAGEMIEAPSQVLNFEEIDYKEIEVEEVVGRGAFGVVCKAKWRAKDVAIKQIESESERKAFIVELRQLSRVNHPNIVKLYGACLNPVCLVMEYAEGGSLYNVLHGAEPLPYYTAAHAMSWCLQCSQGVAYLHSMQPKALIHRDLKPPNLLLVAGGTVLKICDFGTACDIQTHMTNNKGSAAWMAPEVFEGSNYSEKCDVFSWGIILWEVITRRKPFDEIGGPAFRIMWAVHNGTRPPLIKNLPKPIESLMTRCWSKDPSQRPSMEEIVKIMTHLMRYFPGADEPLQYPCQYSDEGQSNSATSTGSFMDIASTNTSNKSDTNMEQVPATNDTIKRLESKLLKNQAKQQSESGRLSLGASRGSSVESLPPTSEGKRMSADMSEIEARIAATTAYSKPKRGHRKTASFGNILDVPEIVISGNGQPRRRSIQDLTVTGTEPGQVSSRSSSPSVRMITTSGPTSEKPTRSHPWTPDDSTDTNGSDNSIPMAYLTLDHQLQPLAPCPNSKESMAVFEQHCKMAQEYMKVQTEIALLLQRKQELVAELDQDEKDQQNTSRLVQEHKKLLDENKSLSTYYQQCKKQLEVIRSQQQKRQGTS
The conditions noted are these: at 1 µM.

Assay [3] has as its target T1, Mitogen-activated protein kinase kinase kinase 7 (Homo sapiens). Conditions: at 10 µM.
Assay [4] concerns the target T2, Serine/threonine-protein kinase TAO1 (Homo sapiens) (UniProt Q7L7X3).
T2 sequence (whole entry): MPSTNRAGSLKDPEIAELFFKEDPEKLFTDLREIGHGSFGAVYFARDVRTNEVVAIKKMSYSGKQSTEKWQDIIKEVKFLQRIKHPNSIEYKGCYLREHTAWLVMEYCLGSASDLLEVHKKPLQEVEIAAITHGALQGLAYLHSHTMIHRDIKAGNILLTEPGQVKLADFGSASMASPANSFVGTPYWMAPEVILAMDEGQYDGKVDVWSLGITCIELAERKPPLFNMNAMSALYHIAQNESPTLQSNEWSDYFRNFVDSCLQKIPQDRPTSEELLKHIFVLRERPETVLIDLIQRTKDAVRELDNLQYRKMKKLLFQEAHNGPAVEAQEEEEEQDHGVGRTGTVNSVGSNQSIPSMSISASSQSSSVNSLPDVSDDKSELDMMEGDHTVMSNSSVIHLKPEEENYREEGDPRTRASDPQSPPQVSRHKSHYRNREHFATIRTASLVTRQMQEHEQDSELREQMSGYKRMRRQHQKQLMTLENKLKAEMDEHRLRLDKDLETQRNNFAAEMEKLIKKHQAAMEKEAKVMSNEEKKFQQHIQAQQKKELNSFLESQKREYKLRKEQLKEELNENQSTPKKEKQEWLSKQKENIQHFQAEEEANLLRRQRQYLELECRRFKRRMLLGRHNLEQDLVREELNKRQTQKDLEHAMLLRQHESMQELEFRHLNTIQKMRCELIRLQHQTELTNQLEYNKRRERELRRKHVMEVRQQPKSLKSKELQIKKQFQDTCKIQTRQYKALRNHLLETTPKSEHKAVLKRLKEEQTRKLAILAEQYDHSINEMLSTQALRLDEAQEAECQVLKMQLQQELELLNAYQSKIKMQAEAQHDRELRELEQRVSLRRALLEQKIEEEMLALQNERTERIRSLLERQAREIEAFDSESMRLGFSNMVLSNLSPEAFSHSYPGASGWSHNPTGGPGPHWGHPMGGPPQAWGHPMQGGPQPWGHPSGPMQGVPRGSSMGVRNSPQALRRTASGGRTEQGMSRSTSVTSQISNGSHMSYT
The conditions noted are these: at 1 µM.

Assay [5] addresses T2, Serine/threonine-protein kinase TAO1 (Homo sapiens). The conditions noted are these: at 10 µM.
For assay [6], the target named is T3, Serine/threonine-protein kinase TAO2 (Homo sapiens) (UniProt Q9UL54).
T3 sequence (whole entry): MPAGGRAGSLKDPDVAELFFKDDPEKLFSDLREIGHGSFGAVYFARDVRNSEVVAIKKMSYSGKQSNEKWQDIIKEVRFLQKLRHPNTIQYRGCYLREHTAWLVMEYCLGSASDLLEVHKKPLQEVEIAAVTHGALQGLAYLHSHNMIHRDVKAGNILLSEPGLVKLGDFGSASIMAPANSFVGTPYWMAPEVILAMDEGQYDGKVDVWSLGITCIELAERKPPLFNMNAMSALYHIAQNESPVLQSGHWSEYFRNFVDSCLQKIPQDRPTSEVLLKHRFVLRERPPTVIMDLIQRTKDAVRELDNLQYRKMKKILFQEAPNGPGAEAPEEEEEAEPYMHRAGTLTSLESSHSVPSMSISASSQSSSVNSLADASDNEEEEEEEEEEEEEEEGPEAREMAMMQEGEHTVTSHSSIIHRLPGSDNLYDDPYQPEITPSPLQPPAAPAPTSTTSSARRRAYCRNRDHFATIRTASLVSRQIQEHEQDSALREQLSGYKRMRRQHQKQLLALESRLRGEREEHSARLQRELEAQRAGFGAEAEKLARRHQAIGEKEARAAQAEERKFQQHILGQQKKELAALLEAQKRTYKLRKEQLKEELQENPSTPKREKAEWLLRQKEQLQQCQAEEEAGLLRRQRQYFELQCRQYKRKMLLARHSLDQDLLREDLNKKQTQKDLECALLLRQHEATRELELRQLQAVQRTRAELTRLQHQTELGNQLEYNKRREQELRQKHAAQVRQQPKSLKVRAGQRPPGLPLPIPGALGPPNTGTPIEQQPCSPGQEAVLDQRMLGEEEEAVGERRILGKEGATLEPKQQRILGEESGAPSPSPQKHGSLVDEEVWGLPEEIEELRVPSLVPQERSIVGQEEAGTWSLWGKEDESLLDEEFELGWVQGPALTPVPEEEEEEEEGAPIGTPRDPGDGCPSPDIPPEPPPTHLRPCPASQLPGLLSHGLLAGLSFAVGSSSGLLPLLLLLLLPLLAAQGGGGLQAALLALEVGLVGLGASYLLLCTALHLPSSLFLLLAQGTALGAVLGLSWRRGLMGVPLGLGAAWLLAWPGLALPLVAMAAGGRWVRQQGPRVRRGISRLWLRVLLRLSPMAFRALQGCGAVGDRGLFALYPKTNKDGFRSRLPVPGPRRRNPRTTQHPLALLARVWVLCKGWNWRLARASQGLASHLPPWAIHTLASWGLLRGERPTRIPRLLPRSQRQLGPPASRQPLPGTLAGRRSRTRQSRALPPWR
Conditions: at 1 µM.

For assay [7], the target named is T3, Serine/threonine-protein kinase TAO2 (Homo sapiens). The conditions noted are these: at 10 µM.
The target of assay [8] is T4, Serine/threonine-protein kinase TAO3 (Homo sapiens) (UniProt Q9H2K8).
T4 sequence (whole entry): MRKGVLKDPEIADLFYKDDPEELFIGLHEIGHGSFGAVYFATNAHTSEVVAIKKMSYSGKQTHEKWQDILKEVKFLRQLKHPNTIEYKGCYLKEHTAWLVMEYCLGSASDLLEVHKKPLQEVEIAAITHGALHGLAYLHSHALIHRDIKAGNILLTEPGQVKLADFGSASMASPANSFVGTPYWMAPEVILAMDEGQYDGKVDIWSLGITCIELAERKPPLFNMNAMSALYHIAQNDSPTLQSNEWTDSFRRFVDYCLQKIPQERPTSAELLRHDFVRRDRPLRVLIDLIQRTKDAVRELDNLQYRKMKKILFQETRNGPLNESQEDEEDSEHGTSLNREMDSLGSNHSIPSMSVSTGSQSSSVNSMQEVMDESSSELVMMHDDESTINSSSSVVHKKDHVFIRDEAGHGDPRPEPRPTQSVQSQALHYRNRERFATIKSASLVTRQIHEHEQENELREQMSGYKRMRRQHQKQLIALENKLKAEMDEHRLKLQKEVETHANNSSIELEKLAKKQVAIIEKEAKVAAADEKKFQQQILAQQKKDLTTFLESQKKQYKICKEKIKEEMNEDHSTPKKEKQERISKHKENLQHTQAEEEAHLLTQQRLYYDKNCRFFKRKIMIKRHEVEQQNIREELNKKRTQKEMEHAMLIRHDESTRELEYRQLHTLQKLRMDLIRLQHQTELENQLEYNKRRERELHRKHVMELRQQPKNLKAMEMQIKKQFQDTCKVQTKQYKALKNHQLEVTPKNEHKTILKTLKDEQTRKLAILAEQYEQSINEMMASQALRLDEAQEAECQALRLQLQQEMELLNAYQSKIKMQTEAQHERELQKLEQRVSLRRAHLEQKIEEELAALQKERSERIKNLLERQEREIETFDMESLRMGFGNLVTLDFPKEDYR
Conditions: at 1 µM.

Assay [9] has as its target T4, Serine/threonine-protein kinase TAO3 (Homo sapiens). The conditions noted are these: at 10 µM.
Assay [10] concerns the target T5, Serine/threonine-protein kinase TBK1 (Homo sapiens) (UniProt Q9UHD2).
T5 sequence (whole entry): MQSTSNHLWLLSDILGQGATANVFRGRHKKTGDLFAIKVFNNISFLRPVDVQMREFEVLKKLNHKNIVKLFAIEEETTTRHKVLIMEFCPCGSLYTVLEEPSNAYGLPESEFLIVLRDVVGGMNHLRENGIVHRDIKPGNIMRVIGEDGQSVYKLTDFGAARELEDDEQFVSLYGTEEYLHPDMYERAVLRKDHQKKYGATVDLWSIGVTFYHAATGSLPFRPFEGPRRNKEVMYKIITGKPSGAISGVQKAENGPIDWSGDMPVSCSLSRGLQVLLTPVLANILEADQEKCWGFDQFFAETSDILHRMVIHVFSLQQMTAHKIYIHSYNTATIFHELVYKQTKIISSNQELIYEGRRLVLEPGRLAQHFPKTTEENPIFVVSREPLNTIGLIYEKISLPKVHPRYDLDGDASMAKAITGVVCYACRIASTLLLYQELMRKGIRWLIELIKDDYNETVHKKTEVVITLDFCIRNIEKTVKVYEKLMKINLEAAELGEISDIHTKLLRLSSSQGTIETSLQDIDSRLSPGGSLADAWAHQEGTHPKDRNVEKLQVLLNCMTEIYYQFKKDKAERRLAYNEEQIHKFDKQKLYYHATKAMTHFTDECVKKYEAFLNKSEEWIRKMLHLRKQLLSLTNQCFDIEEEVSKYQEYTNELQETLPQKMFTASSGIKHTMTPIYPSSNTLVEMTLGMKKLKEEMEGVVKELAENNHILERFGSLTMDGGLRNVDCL
Conditions: at 1 µM.

`Nc1n[nH]c2nnc(-c3c(-c4ccccc4)nn4ccccc34)cc12`: the residual activity in [1] was found to be 110%; in [2], 90%; in assay [3], 77%; in [4], 87%; in assay [5], 56%; in assay [6] it was 90%. The residual activity was 50% in [7], 87% in assay [8], 40% in assay [9] and 75% in [10].
